Test [1] has as its target Estrogen receptor (Homo sapiens) (UniProt P03372). Nature of the test: qHTS assay for small molecule agonists of estrogen receptor alpha signaling (AID 588514).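 Note: 0% = vehicle only and 100% = reference agonist; nearly all actives have a fitted effect of over 70% in size.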 The conditions noted are these: ER-alpha-UAS-bla HEK293, beta-lactamase ratio, 18 h; series mostly up to 76.8 µM. In a few lines:
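EC50 and efficacy came from Hill fits of beta-lactamase reporter signal (CCF4 dye, 2 h at room temperature) scaled between DMSO and 20 nM 17-beta-estradiol. Agonist mode: HEK293 ER-alpha-UAS-bla cells in charcoal/dextran-stripped serum medium, 18 h compound exposure at 37 C.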

Test [2] deals with Androgen receptor (Homo sapiens) (UniProt P10275). Nature of the test: qHTS assay for small molecule agonists of androgen receptor signaling (AID 588515; active = well fitted curve in the direction sought with a large enough effect in the signal ratio, with a control signal flat; the % refers to the signal ratio; note: % is set by controls: 0 for no effect and ±100 for the full control effect). The conditions noted are these: AR-UAS-bla HEK293, beta-lactamase ratio, agonist 16 h; stronger effect = higher value. In outline:
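Stimulation of an AR-responsive β-lactamase reporter in GripTite HEK293 cells was measured after 16 h compound exposure at 37 °C, via CCF4 fluorescence after 2 h RT. EC50 from Hill fits, normalized to R1881 at 30 nM.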

Test [3] shares this target. As to the kind of experiment: qHTS assay for small molecule antagonists of androgen receptor signaling (AID 588516; active = well fitted curve in the direction sought with a large enough effect in the signal ratio, with a control signal flat, not every such curve was filed as active; the % refers to the signal ratio; note: % is set by controls: 0 for no effect and ±100 for the full control effect). The conditions noted are these: AR-UAS-bla HEK293, beta-lactamase ratio, antagonist mode, 16 h; series mostly up to 76.8 µM. In outline:
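AR-UAS-bla-GripTite HEK 293 cells (2000/well, 5 h at 37 C) received compound titrations, then R1881 at 10 nM final; after 16 h at 37 C, CCF4 dye 2 h RT, beta-lactamase fluorescence read; IC50 from Hill fits.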

Test [4] concerns the target Glucocorticoid receptor (Homo sapiens) (UniProt P04150). Nature of the test: qHTS assay for small molecule antagonists of glucocorticoid receptor signaling (AID 588533; active = well fitted inhibition curve with a large enough effect in the signal ratio, with a control signal flat, not every such curve was filed as active; the % refers to the signal ratio; note: % is set by controls: 0 for no effect and ±100 for the full control effect). The conditions noted are these: HeLa MMTV-bla, GRE beta-lactamase ratio, antagonist mode, 18 h; series mostly up to 76.8 µM. In a few lines:
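Antagonist-mode qHTS: compound titrations added to GRE-bla HeLa cells, then dexamethasone 2 nM final; 18 h, 37 C. CCF4 FRET fluorescence normalized to dexamethasone and DMSO; IC50 from Hill fit.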

Test [5] has as its target Peroxisome proliferator-activated receptor gamma (Homo sapiens) (UniProt P37231). As to the kind of experiment: qHTS assay for small molecule agonists of peroxisome proliferator-activated receptor gamma signaling (AID 588536; active = well fitted curve in the direction sought with a large enough effect in the signal ratio, with a control signal flat, not every such curve was filed as active; the % refers to the signal ratio; note: potency is the fitted concentration of half-maximal effect;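 for activation: 0% = DMSO basal wells and 100% = rosiglitazone at 2 µM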). The conditions noted are these: HEK293 PPARg-UAS-bla, beta-lactamase ratio, 16 h; series mostly up to 76.7 µM. In a few lines:
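Compound treatment: 16 h, 37 C, HEK293 GeneBLAzer cells. Detection: CCF4, 2 h RT. Values: Hill-fit EC50, efficacy as % of 2 uM rosiglitazone.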

Test [6] deals with Thyroid hormone receptor beta (Homo sapiens) (UniProt P10828). As to the kind of experiment: qHTS assay for small molecule agonists of thyroid hormone receptor beta signaling (AID 588545).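 Note: 0% = DMSO only and 100% = 10 nM T3.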 The conditions noted are these: TR-UAS-bla GripTite HEK 293, beta-lactamase ratio, agonist mode, 18 h, percent of T3 response, DMSO as zero; series mostly up to 76.7 µM. In outline: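 Beta-lactamase reporter activity under TR response element control is measured in HEK 293 cells after 18 hrs compound exposure. Signal is ratiometric CCF4 fluorescence, 460/530 nm.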
Thyroid hormone receptor beta (Homo sapiens), sequence (P10828 whole entry, looked up): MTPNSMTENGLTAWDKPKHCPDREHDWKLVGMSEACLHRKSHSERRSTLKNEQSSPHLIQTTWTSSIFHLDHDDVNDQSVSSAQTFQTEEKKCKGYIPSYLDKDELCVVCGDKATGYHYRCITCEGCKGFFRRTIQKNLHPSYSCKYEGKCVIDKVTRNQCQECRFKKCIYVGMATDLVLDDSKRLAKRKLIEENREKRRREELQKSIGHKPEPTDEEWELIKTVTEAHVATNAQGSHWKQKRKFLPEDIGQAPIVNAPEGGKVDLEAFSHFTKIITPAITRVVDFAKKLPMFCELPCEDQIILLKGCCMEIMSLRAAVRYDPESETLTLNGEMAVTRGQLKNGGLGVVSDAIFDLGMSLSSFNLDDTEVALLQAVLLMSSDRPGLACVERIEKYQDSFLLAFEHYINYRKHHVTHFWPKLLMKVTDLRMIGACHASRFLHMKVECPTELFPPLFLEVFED

Test [7] is described as follows: qHTS assay for small molecule antagonists of retinoid X receptor alpha signaling (AID 588546; active = well fitted inhibition curve with a large enough effect in the signal ratio, with a control signal flat, not every such curve was filed as active; the % refers to the signal ratio;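 note: cells stimulated with 9-cis-retinoic acid as agonist; % is set by controls: 0 for no effect and ±100 for the full control effect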). The conditions noted are these: HEK293T RXRa-UAS-bla, beta-lactamase ratio, antagonist mode; measured here: W530 green channel, cytotoxicity proxy. In outline: (§1)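 Beta-lactamase reporter inhibition, read as CCF4 fluorescence ratio (ex 405, em 460/530 nm) after 2 h at RT. HEK293T UAS-bla cells, 2500/well, were stimulated with 9-cis-RA at 500 or 100 nM final alongside test compound for 18 h at 37 C.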

In test [8] the target is Retinoic acid receptor RXR-alpha (Homo sapiens) (UniProt P19793). Described as above. The conditions noted are these: HEK293T RXRa-UAS-bla, beta-lactamase ratio, antagonist mode. In a few lines: as §1
Retinoic acid receptor RXR-alpha (Homo sapiens), sequence (P19793 whole entry, looked up): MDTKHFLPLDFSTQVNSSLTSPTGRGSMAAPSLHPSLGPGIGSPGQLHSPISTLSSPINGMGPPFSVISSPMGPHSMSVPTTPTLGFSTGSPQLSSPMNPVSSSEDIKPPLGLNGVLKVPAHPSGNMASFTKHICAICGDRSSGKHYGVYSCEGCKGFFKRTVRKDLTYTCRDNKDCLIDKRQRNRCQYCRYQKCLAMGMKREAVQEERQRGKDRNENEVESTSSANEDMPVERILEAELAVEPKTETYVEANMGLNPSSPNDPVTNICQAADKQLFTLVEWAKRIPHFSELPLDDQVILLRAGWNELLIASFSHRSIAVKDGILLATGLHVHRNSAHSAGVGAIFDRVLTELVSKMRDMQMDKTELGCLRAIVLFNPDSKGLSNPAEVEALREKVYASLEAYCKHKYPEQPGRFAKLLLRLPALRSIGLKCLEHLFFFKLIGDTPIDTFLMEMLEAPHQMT
In test [9] the target is Thyroid hormone receptor beta (Homo sapiens) (UniProt P10828). Nature of the test: qHTS assay for small molecule antagonists of thyroid hormone receptor beta signaling (AID 588547; active = well fitted inhibition curve with a large enough effect in the signal ratio, with a control signal flat, not every such curve was filed as active; the % refers to the signal ratio). The conditions noted are these: TR-UAS-bla HEK293, beta-lactamase ratio, antagonist mode, 18 h. In outline: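 TR-UAS-bla GripTite HEK293 cells in 2% charcoal/dextran FBS medium; compounds 0.59 nM to 92 uM with T3 at 0.4nM final, 18 h at 37 C. Beta-lactamase read by CCF4 fluorescence (460/530 nm); Hill fits gave IC50 and efficacy.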

For test [10], the target named is DNA dC->dU-editing enzyme APOBEC-3G (Homo sapiens) (UniProt Q9HC16). As to the kind of experiment: qHTS for inhibitors of Vif-A3G interactions: Validation (AID 588379; active = well fitted inhibition curve with a large enough effect; note: 0% is about no effect). The conditions noted are these: Vif-A3G protein interaction assay; series mostly up to 46.1 µM. In outline:
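Yellow fluorescence (Ex 488, Em 500-530) of Vif-coexpressing HeLa A3G-eYFP cells, scanned by Acumen cytometer, reports blocked A3G degradation. Cells plated at 700/well overnight at 37 deg C before compound addition, then a further overnight compound incubation at 37 deg C.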

Test [11] has as its target Bile acid receptor (Homo sapiens) (UniProt Q96RI1). Nature of the test: qHTS assay for small molecule antagonists of farnesoid X receptor signaling (AID 588526). Note: % is set by controls: 0 for no effect and ±100 for the full control effect. The conditions noted are these: HEK293T FXR-UAS-bla, beta-lactamase ratio, antagonist mode; series mostly up to 76.7 µM. In outline:
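Antagonist mode: titrated compounds tested against chenodeoxycholic acid stimulation (normalized to 50 uM CDCA and DMSO) in GeneBLAzer HEK293T cells for 16 h. Beta-lactamase read by CCF4 fluorescence; IC50 from Hill fits.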

The target in test [12] is Glucocorticoid receptor (Homo sapiens) (UniProt P04150). Nature of the test: qHTS assay for small molecule agonists of glucocorticoid receptor signaling (AID 588532; active = well fitted curve in the direction sought with a large enough effect in the signal ratio, with a control signal flat; the % refers to the signal ratio;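 note: 100% = dexamethasone at 0.1 µM and 0% = DMSO only wells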). The conditions noted are these: HeLa MMTV-bla, beta-lactamase ratio, agonist, 18 h; stronger effect = higher value; percent of dexamethasone control, DMSO zero. In a few lines: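 MMTV-bla HeLa beta-lactamase reporter cells in 1% charcoal/dextran FBS medium, compounds up to 92 uM for 18 h at 37 C, CCF4 readout; normalized to 0.1 uM dexamethasone (100%), EC50 and efficacy from Hill fits.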
Glucocorticoid receptor (Homo sapiens), sequence (P04150 whole entry, looked up): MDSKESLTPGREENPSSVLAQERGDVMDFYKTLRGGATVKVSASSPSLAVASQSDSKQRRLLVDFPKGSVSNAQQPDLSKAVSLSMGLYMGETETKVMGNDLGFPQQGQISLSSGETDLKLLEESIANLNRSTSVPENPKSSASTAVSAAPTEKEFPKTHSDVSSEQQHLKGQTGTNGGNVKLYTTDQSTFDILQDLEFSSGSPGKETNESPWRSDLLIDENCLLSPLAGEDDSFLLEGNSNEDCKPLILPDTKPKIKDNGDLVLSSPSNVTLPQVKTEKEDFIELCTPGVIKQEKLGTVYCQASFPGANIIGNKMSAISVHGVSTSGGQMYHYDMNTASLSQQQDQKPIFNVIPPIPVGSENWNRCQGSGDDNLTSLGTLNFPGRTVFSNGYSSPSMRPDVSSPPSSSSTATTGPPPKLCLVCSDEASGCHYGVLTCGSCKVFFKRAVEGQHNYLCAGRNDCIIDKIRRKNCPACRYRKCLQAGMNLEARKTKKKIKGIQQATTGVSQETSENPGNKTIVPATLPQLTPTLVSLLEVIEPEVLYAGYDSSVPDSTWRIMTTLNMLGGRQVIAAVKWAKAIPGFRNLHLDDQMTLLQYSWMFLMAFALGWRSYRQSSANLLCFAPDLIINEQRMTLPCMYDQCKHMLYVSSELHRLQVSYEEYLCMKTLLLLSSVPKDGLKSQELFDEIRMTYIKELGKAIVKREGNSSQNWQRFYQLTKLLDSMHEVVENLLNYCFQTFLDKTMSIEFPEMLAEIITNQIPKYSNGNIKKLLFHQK

Test [13] concerns the target Vitamin D3 receptor (Homo sapiens) (UniProt P11473). As to the kind of experiment: qHTS assay for small molecule antagonists of vitamin D receptor signaling (AID 588541). The conditions noted are these: HEK293T VDR-UAS-bla, beta-lactamase ratio, antagonist mode; series mostly up to 76.7 µM. In outline: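 VDR-UAS-bla HEK293T cells in 2% charcoal-stripped FBS were stimulated with 1-alpha,25-dihydroxyvitamin D3 (3 nM final) plus compound for 16 h at 37 C. The beta-lactamase CCF4 readout was normalized to 50 nM agonist and DMSO, and Hill fits gave IC50.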

Test [14] has the same target. As to the kind of experiment: qHTS assay for small molecule agonists of vitamin D receptor signaling (AID 588543).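 Note: 0% = DMSO basal and 100% = reference agonist control.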 The conditions noted are these: HEK293T VDR-UAS-bla, beta-lactamase ratio, 16 h; series mostly up to 76.8 µM. In a few lines:
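GeneBLAzer VDR-UAS-bla HEK293T cells in 2% charcoal-stripped FBS medium were dosed with compound titrations for 16 h at 37 °C; CCF4 β-lactamase readout (405 nm ex, 460/530 nm em). EC50 and efficacy from Hill fits, normalized to 50 nM calcitriol (100%) and DMSO (0%).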

The nature of test [15]: qHTS assay for small molecule agonists of retinoid X receptor alpha signaling (AID 588544).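 For activation: 0% = DMSO basal wells and 100% = reference agonist.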 Note: potency is the fitted concentration of half-maximal effect. The conditions noted are these: HEK293T RXRa-UAS-bla, beta-lactamase reporter, 18 h; 530 nm emission.
Test [16] deals with Retinoic acid receptor RXR-alpha (Homo sapiens) (UniProt P19793). Described as above. The conditions noted are these: HEK293T RXRa-UAS-bla, beta-lactamase reporter, 18 h; series mostly up to 76.7 µM.
In test [17] the target is Peroxisome proliferator-activated receptor gamma (Homo sapiens) (UniProt P37231). Nature of the test: qHTS assay for small molecule antagonists of peroxisome proliferator-activated receptor gamma signaling (AID 588537; active = well fitted inhibition curve with a large enough effect in the signal ratio, with a control signal flat, not every such curve was filed as active; the % refers to the signal ratio;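 note: reporter cells co-stimulated with 50 nM rosiglitazone agonist during compound treatment; % of control where 0% means no effect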). The conditions noted are these: HEK293 PPARg-UAS-bla, beta-lactamase ratio, antagonist mode; series mostly up to 76.8 µM. In outline:
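Fluorescence at 460 and 530 nm (405 nm excitation) reported beta-lactamase cleavage of CCF4 after 2 h room-temperature loading. HEK293 reporter cells in 1% charcoal/dextran-treated FBS had received compound and rosiglitazone for 16 h.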

Test [18] in a line: qHTS assay for small molecule antagonists of peroxisome proliferator-activated receptor delta signaling (AID 588535; active = well fitted inhibition curve with a large enough effect in the signal ratio, with a control signal flat, not every such curve was filed as active; the % refers to the signal ratio;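 for max response: cells co-treated with a PPAR-delta agonist as stimulator during compound exposure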). The conditions noted are these: HEK293T PPARd-UAS-bla, beta-lactamase FRET ratio, 18 h; 460 nm channel. In a few lines: (§2)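 Fluorescence from CCF4-loaded GeneBLAzer PPAR-delta-UAS-bla HEK293T cells (2 hrs RT loading) quantified reporter inhibition after an 18 hr, 37 C compound exposure across a titration.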

Test [19] deals with Peroxisome proliferator-activated receptor delta (Homo sapiens) (UniProt Q03181). The description is as above. The conditions noted are these: HEK293T PPARd-UAS-bla, beta-lactamase FRET ratio, 18 h; series mostly up to 76.7 µM. In outline: as §2
Peroxisome proliferator-activated receptor delta (Homo sapiens), sequence (Q03181 whole entry, looked up): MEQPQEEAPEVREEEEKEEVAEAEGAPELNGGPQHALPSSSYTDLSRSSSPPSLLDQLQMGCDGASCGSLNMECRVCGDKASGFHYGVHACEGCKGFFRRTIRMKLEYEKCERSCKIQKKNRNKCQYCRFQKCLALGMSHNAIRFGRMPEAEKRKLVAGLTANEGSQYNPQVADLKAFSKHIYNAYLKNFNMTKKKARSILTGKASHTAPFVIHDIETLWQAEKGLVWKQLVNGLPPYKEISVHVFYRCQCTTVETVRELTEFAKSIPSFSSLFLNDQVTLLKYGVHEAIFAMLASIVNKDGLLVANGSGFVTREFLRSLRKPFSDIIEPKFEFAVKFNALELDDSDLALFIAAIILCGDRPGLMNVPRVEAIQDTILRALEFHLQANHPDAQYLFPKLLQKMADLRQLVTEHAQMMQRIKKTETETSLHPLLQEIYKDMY

Experimental findings from PubChem BioAssay (NCATS) are described below.

Records with an inconclusive call do not appear. Calls of active or inactive are those of the source. Unless noted, calls come from the whole dose curve.

Bile acid receptor (Homo sapiens), sequence (Q96RI1 whole entry, looked up): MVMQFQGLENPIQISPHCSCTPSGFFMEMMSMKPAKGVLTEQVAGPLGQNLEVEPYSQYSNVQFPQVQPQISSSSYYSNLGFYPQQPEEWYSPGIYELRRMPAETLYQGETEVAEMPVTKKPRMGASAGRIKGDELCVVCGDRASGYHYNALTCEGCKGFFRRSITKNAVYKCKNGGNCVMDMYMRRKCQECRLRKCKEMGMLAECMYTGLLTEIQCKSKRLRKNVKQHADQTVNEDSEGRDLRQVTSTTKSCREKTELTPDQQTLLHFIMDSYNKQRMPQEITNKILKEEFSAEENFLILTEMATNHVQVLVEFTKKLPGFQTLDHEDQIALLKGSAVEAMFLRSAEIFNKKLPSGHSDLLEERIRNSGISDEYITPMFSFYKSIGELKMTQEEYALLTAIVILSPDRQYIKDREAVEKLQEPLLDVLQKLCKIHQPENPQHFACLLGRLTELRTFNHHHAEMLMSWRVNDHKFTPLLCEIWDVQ
Peroxisome proliferator-activated receptor gamma (Homo sapiens), sequence (P37231 whole entry, looked up): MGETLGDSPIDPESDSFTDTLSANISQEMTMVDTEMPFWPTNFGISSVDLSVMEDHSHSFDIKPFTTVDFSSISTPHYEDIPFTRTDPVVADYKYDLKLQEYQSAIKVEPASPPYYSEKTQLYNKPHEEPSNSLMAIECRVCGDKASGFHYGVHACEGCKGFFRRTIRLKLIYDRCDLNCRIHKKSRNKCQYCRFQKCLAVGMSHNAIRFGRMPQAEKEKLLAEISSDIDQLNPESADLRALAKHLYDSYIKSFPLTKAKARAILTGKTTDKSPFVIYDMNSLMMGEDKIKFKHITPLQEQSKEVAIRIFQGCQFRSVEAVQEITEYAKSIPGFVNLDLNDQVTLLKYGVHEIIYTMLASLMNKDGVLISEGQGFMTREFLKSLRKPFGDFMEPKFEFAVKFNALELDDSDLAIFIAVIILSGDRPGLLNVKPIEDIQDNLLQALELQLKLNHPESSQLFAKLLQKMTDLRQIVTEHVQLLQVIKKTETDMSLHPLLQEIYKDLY
Androgen receptor (Homo sapiens), sequence (P10275 whole entry, looked up): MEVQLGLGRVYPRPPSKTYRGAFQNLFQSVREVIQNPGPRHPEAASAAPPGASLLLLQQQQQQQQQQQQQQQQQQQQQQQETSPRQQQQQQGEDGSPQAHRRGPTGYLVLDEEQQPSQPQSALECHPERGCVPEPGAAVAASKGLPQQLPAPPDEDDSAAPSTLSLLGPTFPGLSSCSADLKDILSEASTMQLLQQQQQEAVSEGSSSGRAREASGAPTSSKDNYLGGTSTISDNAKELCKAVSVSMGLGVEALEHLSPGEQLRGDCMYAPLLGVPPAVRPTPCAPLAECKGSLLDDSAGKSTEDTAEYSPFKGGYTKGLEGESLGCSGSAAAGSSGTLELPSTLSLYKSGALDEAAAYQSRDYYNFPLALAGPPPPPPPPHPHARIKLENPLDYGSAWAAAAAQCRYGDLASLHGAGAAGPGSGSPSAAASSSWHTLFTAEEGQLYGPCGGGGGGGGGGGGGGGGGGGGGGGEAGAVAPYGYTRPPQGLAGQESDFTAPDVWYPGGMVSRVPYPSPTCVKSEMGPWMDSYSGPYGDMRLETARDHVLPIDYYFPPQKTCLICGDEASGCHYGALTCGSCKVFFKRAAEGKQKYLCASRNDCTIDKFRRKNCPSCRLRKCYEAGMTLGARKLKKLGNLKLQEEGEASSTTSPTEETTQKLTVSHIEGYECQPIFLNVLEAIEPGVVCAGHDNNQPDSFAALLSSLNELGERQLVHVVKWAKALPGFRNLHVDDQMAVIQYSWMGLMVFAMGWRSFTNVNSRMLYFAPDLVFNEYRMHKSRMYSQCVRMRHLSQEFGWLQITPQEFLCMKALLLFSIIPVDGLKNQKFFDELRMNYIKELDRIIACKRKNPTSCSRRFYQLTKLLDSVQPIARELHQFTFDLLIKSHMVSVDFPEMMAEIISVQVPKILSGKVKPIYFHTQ
Vitamin D3 receptor (Homo sapiens), sequence (P11473 whole entry, looked up): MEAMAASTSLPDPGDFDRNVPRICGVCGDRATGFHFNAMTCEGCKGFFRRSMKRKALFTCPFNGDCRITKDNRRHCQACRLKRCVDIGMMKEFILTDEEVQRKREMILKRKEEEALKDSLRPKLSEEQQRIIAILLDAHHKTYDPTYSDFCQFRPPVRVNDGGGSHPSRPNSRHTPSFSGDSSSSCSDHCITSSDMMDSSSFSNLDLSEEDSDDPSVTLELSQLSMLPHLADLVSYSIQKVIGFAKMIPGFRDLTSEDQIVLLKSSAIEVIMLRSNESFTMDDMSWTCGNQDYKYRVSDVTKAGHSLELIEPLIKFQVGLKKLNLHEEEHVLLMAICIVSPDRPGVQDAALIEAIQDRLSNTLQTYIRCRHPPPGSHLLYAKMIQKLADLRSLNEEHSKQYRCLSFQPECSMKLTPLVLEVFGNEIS
DNA dC->dU-editing enzyme APOBEC-3G (Homo sapiens), sequence (Q9HC16 whole entry, looked up): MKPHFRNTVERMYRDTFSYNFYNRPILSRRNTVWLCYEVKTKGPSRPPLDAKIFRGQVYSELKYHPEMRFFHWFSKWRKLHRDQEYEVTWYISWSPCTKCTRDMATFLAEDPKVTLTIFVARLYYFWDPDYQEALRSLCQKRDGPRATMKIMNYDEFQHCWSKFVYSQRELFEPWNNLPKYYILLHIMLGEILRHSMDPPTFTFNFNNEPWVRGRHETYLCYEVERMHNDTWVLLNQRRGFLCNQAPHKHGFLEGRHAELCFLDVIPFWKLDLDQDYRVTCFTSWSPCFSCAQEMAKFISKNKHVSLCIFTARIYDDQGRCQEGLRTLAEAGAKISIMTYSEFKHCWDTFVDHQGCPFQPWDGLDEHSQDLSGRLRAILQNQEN

Consider `CCCCCCCCCCCCCCSCC(=O)O`, for which the Potency entry in test [1] and in test [4] was “inactive” in each case. The activation in test [2] is -2.58% (inactive). Also, the outcome in test [3] and in [6] was inactive. In [5], the Potency was 28.2 µM (active). In addition, the max response was 10.4% in test [7] and 5.79% (inactive) in test [8]. In addition, in test [9], the activity change % (negative = inhibition) is -24.7% (inactive).

As for `NCCCNCCCCNCCCN`, the Potency result in test [10] is “inactive”.

Consider `CCCCCC[C@@H]([C@@H](C)O)n1cnc2c(N)ncnc21`, for which the Potency entry in test [10] is “inactive”.

In the case of `NCCS(=O)O`, the Potency entry in test [10] was “inactive”.

As for `C/C(=C\c1ccc(C(=O)O)cc1)c1ccc2c(c1)C(C)(C)CCC2(C)C`, the Potency result in [10] and in test [1] was “inactive” each time. Moreover, the result in test [11], in test [13] and in test [14] was inactive. Moreover, in test [12], the activation was -4.65% (inactive). Moreover, the figures for the max response in [15], in [7] and in test [8] were 0.91%, -6.55% and 9.51% (inactive), respectively. For the same compound, the Potency in test [16] was 0.708 µM (active).

Turning to `Cc1nc(N=Nc2cc(S(=O)(=O)O)c3cc([N+](=O)[O-])cc(S(=O)(=O)O)c3c2)c(COP(=O)(O)O)c(C=O)c1O`, the Potency entry in test [10] was “inactive”.

As to `CCCc1c(OCCCOc2ccc(OCC(=O)O)cc2)ccc(C(C)=O)c1O`, the values for the activation in test [2] and in test [12] were -2.09% (inactive) and -12.7% (inactive), respectively. Besides, the outcome in test [3], in test [11] and in test [6] was inactive. Besides, the Potency result in test [4] and in test [17] was “inactive” throughout. In addition, the max response in test [7] is 32.8%; in test [8] it was -30.3% (inactive).

As to `CC(=O)C(C)=O`, the result in test [11], in test [19], in [13], in [14] and in [6] was inactive. In addition, the activation in [12] is 6.3% (inactive). Besides, the Potency result in [4], in [5] and in test [16] was “inactive” each time. In addition, the max response in test [18] is 5.57%; in test [15], -1.88%; in test [7], 7.05%; in [8], 13% (inactive). Besides, in test [9], the activity change % (negative = inhibition) was -0.316% (inactive).

As for `CC1=C(/C=C/C(C)=C/C=C/C(C)=C\C(=O)O)C(C)(C)CCC1`, the activation in [12] is -7.34% (inactive). In addition, in test [18], the max response worked out at 61.4%. Moreover, the result in [19], in test [13] and in test [6] was inactive. Further, the Potency entry in test [17] was “inactive”. For the same compound, in test [9], the activity change % (negative = inhibition) was 9.82% (inactive).

Consider `NC[C@@H]1O[C@H](c2ccccc2)Cc2c1ccc(O)c2O`, for which, in test [10], the Potency result is “inactive”.
